This passage reports morphology score results from the supplement of paper PMC13380429.

This assay has as its system Vero E6 infected with SARS-CoV-2. The assay is described as follows: morphology score (similarity to uninfected cells); higher = more like uninfected cells. The conditions noted are these: 24 h.
Consider `C=C1C(=O)O[C@@H]2C[C@@]3(C)CCC[C@H](C)C3=C[C@H]12` [alantolactone] (10 µM), for which the morphology score amounted to 0.304.
`Nc1ccncc1` [dalfampridine] (10 µM) gave a morphology score of 0.0807.
The result for `COC(=O)[C@H](CC(C)C)NC(=O)c1ccc(NC[C@@H](N)CS)cc1-c1cccc2ccccc12` (10 µM) reads -0.445.
As to `Cc1ccc2c(=O)c3cccc(CC(=O)O)c3oc2c1C` (10 µM), the morphology score was -0.0879.
Compound `Oc1c(Cl)cc(Cl)c(Cl)c1Cc1c(O)c(Cl)cc(Cl)c1Cl` [hexachlorophene] (10 µM) showed a morphology score of 0.167.
The result for `COc1ccc(S(=O)(=O)N2c3ccc(Cl)cc3[C@](O)(c3ccccc3Cl)[C@@H]2C(=O)N2CCC[C@H]2C(N)=O)cc1OC` [relcovaptan] (10 µM) reads -0.0372.
On to `NS(=O)(=O)OC[C@@H]1C[C@@H](n2ccc3c(N[C@H]4CCc5ccccc54)ncnc32)C[C@@H]1O` [pevonedistat] (0.833333 µM), for which the morphology score was -0.404.
The value for `O[C@H]([C@H](O)[C@@H]1CO1)[C@H]1CO1` [dianhydrogalactitol] (10 µM) was -0.0725; that for `O=C(O)CN1C(=O)c2cccc3cccc(c23)C1=O` [alrestatin] (10 µM) was 0.0519; that for `Cc1cc(/C=C2\SC(=O)N(c3ccccc3)C2=O)c(C)n1-c1cccnc1` (10 µM) was -0.171.
Compound `Nc1nc(O)c2[nH]nnc2n1` [azaguanine-8] (0.833333 µM) gave a morphology score of 0.322.
The result for `O=S(=O)(NCC1CC1)c1ccc(Nc2nccc(N3CCCc4cc(O)ccc43)n2)cc1` [pyrintegrin] (0.833333 µM) reads 0.71; that for `C[C@@H]1CCCN1CCc1cc2cc(-c3ccc(C#N)cc3)ccc2o1` (10 µM), 0.44.
The result for `CC1(C)CCC(C)(C)c2c1cc(C(=O)Nc1cc(F)c(C(=O)O)c(F)c1)c(O)c2Cl` (10 µM) reads -0.137; that for `Cc1c(C)c2c(c(C)c1O)CC[C@@](C)(CCC[C@H](C)CCC[C@H](C)CCCC(C)C)O2` [vitamin-E] (10 µM), -0.299; that for `FC(F)(F)c1ccc(CNc2ccc(Cc3c[nH]c4ncc(Cl)cc34)cn2)cn1` [pexidartinib] (10 µM), 0.473.
`CC(=O)N1CCN(CCOc2ccc(C3CCN(C4=Nn5c(nnc5C(F)(F)F)CC4)CC3)cc2)CC1` (0.833333 µM) showed a morphology score of 0.0218.
The value for `O=C(NC[C@H](O)CO)c1ccncc1Nc1ccc(I)cc1F` (0.833333 µM) was -0.139; that for `Cc1cc(C)nc(NS(=O)(=O)c2ccc(NC(=S)NC(=O)COc3ccc(Br)cc3Cl)cc2)n1` (10 µM) was 0.0709.
`O=C(OCCN1CCOCC1)c1cccnc1Nc1cccc(C(F)(F)F)c1` [morniflumate] (10 µM) yielded a morphology score of 0.0767.
On to `Cc1onc(O)c1C[C@@H](N)C(=O)O` (racemic) (10 µM), for which the morphology score is 0.0374.
The value for `COc1cccc2c1C(=O)c1c(O)c3c(c(O)c1C2=O)C[C@@](O)(/C(CO)=N/NC(=O)CCCCCN1C(=O)C=CC1=O)C[C@@H]3O[C@H]1C[C@H](N)[C@H](O)[C@H](C)O1` [aldoxorubicin] (0.833333 µM) was -0.0766.
The result for `CCC(C)(C)C(=O)O[C@H]1C[C@@H](C)C=C2C=C[C@H](C)[C@H](CC[C@@H]3C[C@@H](O)CC(=O)O3)[C@H]21` [simvastatin] (0.833333 µM) reads -0.0774.
The result for `S=C=Nc1ccc(N=C=S)cc1` [bitoscanate] (10 µM) reads -0.0255; that for `O=C1S/C(=C\c2ccc(OCc3cccc(B(O)O)c3)cc2)C(=O)N1Cc1ccc(F)cc1` (10 µM), 0.0573; that for `OB1OCc2cc(F)ccc21` [tavaborole] (10 µM), 0.00492.
For `O=C1Cc2cc(CCN3CCN(c4nsc5ccccc45)CC3)c(Cl)cc2N1` [ziprasidone] (10 µM), the morphology score came out at 0.328.
In turn, `CN/C(=N\CCSCc1nc[nH]c1C)NC#N` [cimetidine] (10 µM) came in with a morphology score of 0.151.
On to `C[C@H](Oc1cc(-c2cnn(C3CCNCC3)c2)cnc1N)c1c(Cl)ccc(F)c1Cl` [crizotinib-(S)] (0.833333 µM), for which the morphology score turned out to be 0.602.
The value for `COCCc1ccc(OCC(O)CNC(C)C)cc1` (stereo not given) [metoprolol] (10 µM) was 0.0844; that for `Cn1c(=O)c2[nH]cnc2n(C)c1=O` [aminophylline] (10 µM) was 0.187.
`Cc1nc2c(O)cccc2c(=O)[nH]1` (10 µM): the morphology score is -0.0261.
In turn, `CCCC1(CCC)CCC2(CCN(CCCN(CC)CC)C2)CC1` [atiprimod] (0.833333 µM) came in with a morphology score of 0.283.
`O=C(Nc1nc2cccc(-c3ccc(CN4CCS(=O)(=O)CC4)cc3)n2n1)C1CC1` [filgotinib] (10 µM): the morphology score turned out to be 0.154.
`CC(C)(CO)CCCCCCC(C)(C)CO` [gemcadiol] (10 µM): the morphology score came to 0.124.
The result for `O=C(Oc1ccc(Br)cc1)N1CCN2CCC1CC2` (10 µM) reads 0.273; that for `Cc1cc(C(=O)Nc2cc(Oc3ccc4nc(NC(=O)C5CC5)cn4n3)ccc2C)n(C)n1` (10 µM), 0.227.
Regarding `O=C1NC(=O)C(c2ccccc2[N+](=O)[O-])=C1Nc1ccc(O)c(Cl)c1` (10 µM), the morphology score is -0.00184.
In the case of `COc1cc2cc(c1Cl)N(C)C(=O)C[C@H](OC(=O)C(C)C)[C@]1(C)O[C@@H]1[C@H](C)[C@@H]1C[C@@](O)(NC(=O)O1)[C@H](OC)/C=C/C=C(\C)C2` [ansamitocin-p-3] (0.833333 µM), the morphology score is -0.108.
As for `O=C(c1cccc(Cl)c1F)N1CCN(Cc2cccc(Nc3nccs3)n2)CC1` (0.833333 µM), the morphology score turned out to be 0.202.
